Source: PubChem
tim23-1 inh: inhibits growth of tim23-1 mutant yeast | S. cerevisiae tim23-1 growth, BacTiter-Glo luminescence, 24 h | 330,000 tested, 1.3% active | inhibition, % at 20 µM | AID 463212;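 active means growth inhibition of the mutant yeast at or above 50%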;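 further: temperature-sensitive mutant grown at 25 °C; plate controls were DMSO-treated mutant yeast for no effect and medium wells lacking yeast for full effect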
NALP1 inh: NALP1 inhibition | S. cerevisiae NALP1/ASC/caspase-1 growth, X-gal OD620, 72 h | inhibition, % at 10 µM | 280,000 tested, 0.61% active | AID 2071; in the data active means inhibition mostly above about 24%, no sharp cut-off; inactive means mostly below about 32%
TIM10 inh: TIM10 yeast growth inhibition. S. cerevisiae TIM10 strain growth, BacTiter-Glo luminescence, 24 h. 330,000 tested, 1.4% active. inhibition, % at 10 µM;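 active means inhibition of 40% or more at the single tested concentration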;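 further: wild-type TIM10 isogenic control strain grown at permissive 25 °C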
PfHsp90 set2: inhibits growth of yeast expressing Plasmodium falciparum Hsp90. inhibition, % at 9.4 µM. S. cerevisiae expressing PfHsp90, BacTiter-Glo ATP, 48 h; yeast lacking PDR1 and PDR3 efflux regulators. AID 504621. 310,000 tested, 0.32% active;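 active means every replicate shows inhibition above about 80%, whatever the replicate mean, limit read from the data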;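 further: 0% = DMSO neutral controls and 100% = 20 µM radicicol positive controls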
NALP3 yeast inh: blocks the NALP3 inflammasome reconstituted in yeast | Yeast reconstituted NLRP3/ASC/caspase-1, beta-gal luminescence, 24 h | inhibition, % at 10 µM | 330,000 tested, 0.39% active | AID 2825;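 active means inhibition of 50% or more; inactive means inhibition below 50%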;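 further: plate controls were induced DMSO wells for no effect and uninduced yeast grown without galactose for full effect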
tim10-1 inh: inhibits growth of tim10-1 mutant yeast; 330,000 tested, 2.2% active; AID 463190; inhibition, % at 20 µM; S. cerevisiae tim10-1 ts strain growth, BacTiter-Glo, 24 h;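 active means inhibition of at least 40%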;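 further: mutant grown at 25 °C; 0% = DMSO wells with yeast and 100% = wells holding no yeast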
tim10-1 conf: confirmation of tim10-1 mutant yeast growth inhibitors; shares compounds with tim10-1 inh; AID 463213; inhibition, % at 20 µM; S. cerevisiae tim10-1 ts strain growth, BacTiter-Glo, 24 h; 7,400 tested, 56% active;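 active means inhibition of yeast growth at or above a set limit in either of two repeat tests at 20 µM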;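 further: tim10-1 mutant grown at permissive 25 °C to find synthetic lethal compounds; 0% = DMSO yeast wells and 100% = medium wells without yeast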
tim10 confirm: confirmation of TIM10 yeast growth inhibitors | shares compounds with TIM10 inh | S. cerevisiae tim10 strain growth, BacTiter-Glo luminescence, 24 h | inhibition, % at 10 µM | 4,600 tested, 63% active | AID 463215;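 active means inhibition of yeast growth at or above a set limit in either of two replicates at 10 µM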;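 further: this counterscreen used the strain with wild-type TIM10; 0% = yeast with DMSO and 100% = medium wells lacking yeast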
tim23-1 confirm: tim23-1 yeast growth inhibition, confirmed | 4,400 tested, 83% active | S. cerevisiae tim23-1 growth, BacTiter-Glo luminescence, 24 h | inhibition, % at 20 µM | shares compounds with tim23-1 inh | AID 463218;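 active means inhibition above about 39% in either of two replicate wells at 20 µM, limit read from the data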;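 further: temperature-sensitive tim23-1 mutant grown at 25 °C; 0% = DMSO wells with yeast and 100% = medium wells without yeast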
* hit, by the source's call; x = not tested or not shown. Most compounds without a hit are left out; they make up all but 4.2% or so of the library.

SMILES | tim23-1 inh | NALP1 inh | TIM10 inh | PfHsp90 set2 | NALP3 yeast inh | tim10-1 inh | tim10-1 conf | tim10 confirm | tim23-1 confirm
COc1ccc2c(c1)N(C(=O)CN1C(=O)C3CCCCC3C1=O)C(C)(C)C=C2C (stereo not given) | 53* | -1 | 33 | -6 | 4 | 51* | 46* | x | 52*
O=C(Nc1ccc2c(c1)OCO2)Nc1cnccn1 | 11 | 11 | -11 | -13 | 10 | -4 | x | x | x
COc1ccccc1C/C(N)=N/OC(=O)COc1cc(C)cc(C)c1C | 78* | 6 | 73* | -9 | -3 | 65* | 70* | 68* | 81*
Cc1noc(C)c1COc1ccccc1C(=O)N(C)Cc1ccc(F)cc1 | 18 | x | 16 | x | 8 | 21 | x | x | x
O=C(c1cccs1)N(C(=O)c1cccs1)c1ccc(Br)cn1 | 75* | 33 | 63* | -8 | 37 | 42* | 31* | 50* | 62*
CCOC(=O)c1cnc2c(OC)cccc2c1N1CC(C)CC(C)C1 (stereo not given) | 71* | 0 | 28 | 21 | 6 | 42* | 35* | x | 51*
COc1cccc(/C=C/C(=O)c2cccc([N+](=O)[O-])c2)c1 | 49 | -5 | 19 | 0 | 6 | 40 | x | x | x
O=[N+]([O-])c1ccc(/C=C2\CCC(C3=CCCC3)=C2N2CCOCC2)cc1 | 53* | 24 | 36 | 1 | -16 | 52* | 61* | x | 52*
N/C(Cc1ccc(Cl)cc1)=N\OC(=O)c1ccccc1 | 69* | -2 | 87* | 35 | 43 | 53* | 17 | 1 | 44*
CCN1C(=O)/C(=C\c2nc3ccccc3c(=O)n2CC)c2ccccc21 | 56* | 21 | 47* | -9 | 16 | 55* | 44* | 33* | 57*
Cc1ccc(NC(=O)c2ccc3c(SCC(=O)O)c4c(nc3c2)CCCC4)c(Br)c1 | -61 | 25 | -11 | 6 | 5 | -13 | x | x | x
COCc1cc(C)nc(Oc2ccccc2)c1C#N | 5 | 0 | -26 | -2 | -6 | 1 | x | x | x
COC(=O)C1=C(C)N(c2cc(Cl)cc(Cl)c2)C(=O)C1 | 53* | -19 | 33 | -8 | -6 | 56* | 54* | x | 46*
Cc1ccc(S(=O)(=O)NCC(=O)OCC(=O)Nc2ccc3c(c2)OCCO3)cc1 | 10 | x | -4 | -19 | -2 | 6 | x | x | x
C=CCOC1=CS(=O)(=O)N(Cc2ccc(Br)cc2)c2ccc(Br)cc21 | 34 | x | -11 | 4 | x | 3 | x | x | x
O=C(NNC(=O)c1ccccc1Cl)c1ccc(-n2cncn2)c([N+](=O)[O-])c1 | 8 | x | 1 | -10 | -9 | 2 | x | x | x
O=C(Nc1ccccc1)C1=C[C@@H](c2ccc(Br)cc2)C[C@@H](OCCCCO)O1 | 55* | -6 | 33 | -12 | 13 | 43* | 45* | x | 54*
Cc1ccc(S(=O)(=O)ON2C(=O)c3ccccc3C2=O)c(C)c1 | x | 20 | x | 11 | x | x | x | x | x
O=C(/C=C/c1cccc(F)c1)N1CCN(c2ccccn2)CC1 | 15 | 5 | 2 | -7 | 22 | 7 | x | x | x
O=C(Nc1ccc(Cc2ccncc2)cc1)c1ccc([N+](=O)[O-])o1 | 71* | x | 45* | -19 | 3 | 67* | 59* | 43* | 58*
CCCN(CCC)S(=O)(=O)c1ccc(C(=O)N2CCCc3ccccc32)cc1 | 31 | 17 | -7 | 10 | 7 | 28 | x | x | x
O=C(NC(=S)Nc1ccc(Br)c(Cl)c1)C1CC1 | 62* | 9 | 25 | -26 | 24 | 43* | 22 | x | 54*
S=c1sc2c(N3CCN(Cc4ccccc4)CC3)ncnc2n1-c1ccccc1 | 12 | 5 | 17 | -1 | 1 | 25 | x | x | x
